Vaccinia mCherry: inhibitors of vaccinia virus infection (mCherry reporter signal) | Vaccinia virus mCherry reporter infection, fluorescence | Potency, µM (titrated, usually from 36.5 µM), most hits filed as inhibitors | 0.63% of 310,000 active; calls by dose curve; tested in A549 cells; note: nearly all actives have a fitted effect of over 35% in size
Sm TGR block: S. mansoni TGR enzyme inhibition; Q962Y6; purified TGR, DTNB reduction, TNB absorbance 405 nm; Potency, µM (doses to about 114 µM), usual class: inhibitors; 3% of 360,000 active; AID 485364; active = well fitted inhibition curve with a large enough effect; inconclusive = small, poorly fitted or top-dose-only effect; inactive = no such curve, though single readings can be large or run the other way; note: nearly all actives have a fitted effect of over 60% in size
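Kinetic colorimetric format: TGR-catalysed, NADPH-driven DTNB reduction monitored via TNB absorbance. Enzyme dispensed at 20 nM; compound exposure 15 min at room temperature before reaction start.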
Marburg entry inh: inhibitors of Marburg virus binding or cell entry | Marburg virus pseudotyped entry inhibition, cell reporter | AID 540276 | Potency, µM (highest dose often 37.8 µM), usual class: inhibitors | 1.8% of 300,000 active; calls by dose curve; tested in HEK293 cells
VACV Venus inh: vaccinia inhibition (Venus reporter); Vaccinia virus Venus reporter expression, fluorescence; Potency, µM (titrated, usually from 36.5 µM), hits mostly inhibitors; 0.46% of 330,000 active; AID 720580; calls by dose curve; tested in A549 cells; note: nearly all actives have a fitted effect of over 30% in size
FMDV inh: blocks foot and mouth disease virus | AID 1159524 | Potency, µM (series often up to 57.9 µM), actives largely listed as inhibitors | FMDV antiviral cell-based qHTS | 1.2% of 410,000 active; calls by dose curve; tested in HEK293T cells; note: read-out not given here; nearly all actives have a fitted effect of over 45% in size
Lassa entry inh: Lassa virus entry inhibition | Potency, µM (highest dose often 37.9 µM), usual class: inhibitors | 1.2% of 300,000 active | AID 540256 | Lassa virus pseudotype entry inhibition, cell reporter; calls by dose curve; tested in HEK293 cells; note: nearly all actives have a fitted effect of over 50% in size
Each line names hits and unclear results; the compound was inactive in the other large screens; ! = not confirmed by another sample. Hits are enriched below; roughly 5.4% of the tested compounds scored in any of these assays.

COC(=O)C1=Nc2ccccc2/C1=C\c1c(O)n(-c2ccc(Br)cc2)c(=O)[nH]c1=O	Sm TGR block inconclusive, FMDV inh 20µM
C#CCOCCOCCOCCNc1nc(N2CCN(C(=O)C(Cc3ccc(O)cc3)n3cc(C(N)C(C)CC)nn3)CC2)nc(N2CCN(C(=O)C(Cc3ccc(O)cc3)n3cc(C(N)C(C)CC)nn3)CC2)n1 (stereo not drawn)	none (no result: Marburg entry inh, Lassa entry inh)
COc1cc2[nH]c(=O)n(CCCCCC(=O)N3CCN(c4ccc(Cl)cc4)CC3)c(=O)c2cc1OC	Vaccinia mCherry inconclusive, FMDV inh 18µM
Cc1ccc(Nc2nc(C(=O)N3CCC(C(=O)NCc4ccccc4)CC3)cs2)cc1	none (no result: Lassa entry inh)
O=S(=O)(c1ccccc1C(F)(F)F)N1CCN(c2nc(-c3cccs3)nc3ccccc23)CC1	none (no result: Sm TGR block, Marburg entry inh, FMDV inh, Lassa entry inh)
CC(C)c1c(C(=O)NCc2cccnc2)cnn1-c1nccc(-c2cccs2)n1	none (no result: Sm TGR block, Marburg entry inh, Lassa entry inh)
COc1ccc(-c2cc(C(F)(F)F)nc(S(C)(=O)=O)n2)cc1	Vaccinia mCherry inconclusive, Sm TGR block 25µM, Marburg entry inh 13µM!, VACV Venus inh inconclusive, FMDV inh 20µM, Lassa entry inh 23µM
COC(=O)C(N)Cc1ccc(O)cc1 (stereo not drawn)	none (no result: Vaccinia mCherry, VACV Venus inh)
CC(=O)NCCCC(=O)NNC1CC(=O)N(c2cccc(Cl)c2)C1=O (stereo not drawn)	Sm TGR block 11.2µM
CCN1C(=O)N/C(=C/c2ccc(Sc3ccc(C)cc3)o2)C1=O	Sm TGR block inconclusive, FMDV inh inconclusive
O=C(COC(=O)CCC(=O)c1ccc(F)cc1)Nc1ccccc1	none
Cn1cc(CN2CCC(C(=O)Nc3cccc(-c4cccc(F)c4)c3)CC2)cn1	none (no result: Vaccinia mCherry, Marburg entry inh, VACV Venus inh, Lassa entry inh)
CCOC(=O)c1ccc(NC(=O)CC[C@@H](CC)C(=O)O)cc1	none (no result: Vaccinia mCherry, Sm TGR block, VACV Venus inh, FMDV inh, Lassa entry inh)
C[C@@H]1CN([C@H](C)CO)C(=O)Cc2cc(NC(=O)Nc3ccccc3)ccc2O[C@@H]1CN(C)Cc1ccc2c(c1)OCO2	Vaccinia mCherry inconclusive, VACV Venus inh 28.2µM, FMDV inh inconclusive (no result: Sm TGR block, Marburg entry inh, Lassa entry inh)
CN(C(=O)c1cccc(Nc2ccc(-c3ccc4c(c3)OCCO4)nn2)c1)C1CCCCC1	Marburg entry inh inconclusive, VACV Venus inh inconclusive, Lassa entry inh 14µM (no result: Vaccinia mCherry)
Cc1cc[n+](CCC2CCCCC2)c2ccccc12	Vaccinia mCherry inconclusive (no result: Sm TGR block, Marburg entry inh, FMDV inh, Lassa entry inh)
Cc1ccc(C(c2c(O)cc(C)n(Cc3ccco3)c2=O)N2CCC(C)CC2)cc1 (stereo not drawn)	Sm TGR block 10µM, FMDV inh inconclusive (no result: Marburg entry inh)
O=C1COc2ccc(C(=O)CCl)cc2N1	Sm TGR block 3.55µM, Marburg entry inh inconclusive, FMDV inh 25.1µM
COc1ccccc1NC(=O)COC(=O)Cc1c[nH]c2ccccc12	Lassa entry inh 11.2µM
O=C(C1=C(O)C(=O)N(CCN2CCOCC2)C1c1cccc(Br)c1)c1cc2ccccc2o1 (stereo not drawn)	none (no result: Vaccinia mCherry, Marburg entry inh, VACV Venus inh, Lassa entry inh)
O=C(NCCc1ccc(F)cc1)c1coc(=O)c(Br)c1	FMDV inh 35µM (no result: Vaccinia mCherry, Marburg entry inh, VACV Venus inh, Lassa entry inh)
Cc1ccc(-c2cc[n+](Cc3ccccc3)cc2)cc1	Marburg entry inh inconclusive, FMDV inh inconclusive
O=C(NCc1ccccc1)C(=O)Nc1cccc(C(=O)O)c1	FMDV inh 11.2µM (no result: Marburg entry inh, Lassa entry inh)
COC(=O)C1C(c2ccccc2)C(C(=O)OCc2ccco2)C1c1ccccc1 (stereo not drawn)	Sm TGR block inconclusive, Marburg entry inh 20.6µM, Lassa entry inh inconclusive (no result: Vaccinia mCherry, VACV Venus inh)
CCc1cccc(NC(=O)c2nnn(Cc3ccc(SC)cc3)c2N)c1	none
O=C(NCC1CCCO1)c1cc2nc(-c3ccco3)cc(C(F)(F)Cl)n2n1 (stereo not drawn)	Sm TGR block 45µM (no result: Vaccinia mCherry, Marburg entry inh, VACV Venus inh, Lassa entry inh)
COc1ccccc1CN1CCC2(CCC(CNC(=O)c3ccccc3N(C)C)O2)CC1 (stereo not drawn)	none (no result: Sm TGR block, Marburg entry inh, Lassa entry inh)
CCOC(=O)c1c(NC(=O)COC(=O)c2cccnc2OCC)sc(C(=O)N(CC)CC)c1C	Marburg entry inh inconclusive, FMDV inh 15.8µM, Lassa entry inh inconclusive (no result: Sm TGR block)
Cc1ccc(-n2ncc(C(=O)NC3CCCC3)c2C2CCN(C(=O)OC(C)(C)C)CC2)c(C)c1	Lassa entry inh inconclusive (no result: Marburg entry inh)
O=C1[C@@H]2C(c3cccnc3)=NO[C@@H]2C(=O)N1c1ccc2ccccc2c1	Sm TGR block 3.55µM
Cc1ccc(NNC2CC(=O)N(c3cccc(Cl)c3)C2=O)cc1 (stereo not drawn)	Sm TGR block 44.7µM, Marburg entry inh inconclusive
CCC1CN(Cc2cn[nH]c2-c2ccccc2)Cc2cc(OC)ccc2O1 (stereo not drawn)	none (no result: Sm TGR block, Marburg entry inh, Lassa entry inh)
CCN(CC)C(=O)c1ccc(/C=C/c2c[nH]c3ccccc23)[n+](C)c1	none
C=C1CC2C(CCC3(C)C2CCC3(O)C(C)=O)C2(C)CCC(=O)C=C12 (stereo not drawn)	Marburg entry inh inconclusive, VACV Venus inh inconclusive, FMDV inh 25µM, Lassa entry inh 5.6µM
COc1ccc(-n2c(CN3CCC(C(N)=O)CC3)nc3ccc([N+](=O)[O-])cc3c2=O)c(OC)c1	Sm TGR block 45µM (no result: Vaccinia mCherry, Marburg entry inh, VACV Venus inh, Lassa entry inh)

Compound activity from PubChem.
